# Test results reported in article PMC11062922 (Nature Chemical Biology, 2023).
# Like-named read-outs stand apart in the source and are kept apart here.
# Columns and labels:
# Parameters in all cases: species or system human, MV4-11 + K-562 + COLO205 + SK-N-BE2 + OVCAR-8
# ACVR1B = conditions: read-out: apparent Kd, n = 1
# ADCK3 = conditions: read-out: apparent Kd; compound concentrations:100 nM and 1000 nM (sheet 'Samples'); n = 1
# DDR1 = conditions: read-out: apparent Kd, n = 1
# MAPKAPK2 = conditions: read-out: apparent Kd, n = 1
# PKN3 = conditions: read-out: apparent Kd, n = 1
# RIPK2 = conditions: read-out: apparent Kd, n = 1
# SPR = conditions: read-out: apparent Kd; compound concentrations:100 nM and 1000 nM (sheet 'Samples'); n = 1
# TESK2 = conditions: read-out: apparent Kd; compound concentrations:100 nM and 1000 nM (sheet 'Samples'); n = 1
# TGFBR2 = conditions: read-out: apparent Kd, n = 1
# TTK = conditions: read-out: apparent Kd; compound concentrations:100 nM and 1000 nM (sheet 'Samples'); n = 1
# CDC42 = conditions: read-out: apparent Kd; compound concentrations:100 nM and 1000 nM (sheet 'Samples'); n = 1
# CSNK1A1 = conditions: read-out: apparent Kd, n = 1
# CSNK1D = conditions: read-out: apparent Kd, n = 1
# NQO2 = conditions: read-out: apparent Kd; compound concentrations:100 nM and 1000 nM (sheet 'Samples'); n = 1
# TGFBR1 = conditions: read-out: apparent Kd, n = 1
# ACVR2B = conditions: read-out: apparent Kd; compound concentrations: 100 nM and 1000 nM (sheet 'Samples'), CATDS: 9.05518688532823E-2; n = 1
# OPA1 = conditions: read-out: apparent Kd; compound concentrations: 100 nM and 1000 nM (sheet 'Samples'), CATDS: 7.7038231613769201E-2; n = 1
# PRKD2 = conditions: read-out: apparent Kd, compound concentrations: 100 nM and 1000 nM (sheet 'Samples'), n = 1
# PRKD3 = conditions: read-out: apparent Kd, compound concentrations: 100 nM and 1000 nM (sheet 'Samples'), n = 1
# ATM = conditions: read-out: apparent Kd; compound concentrations: 100 nM and 1000 nM (sheet 'Samples'), CATDS: 0.55136512573741903; n = 1
# PIP4K2C = conditions: read-out: apparent Kd; compound concentrations: 100 nM and 1000 nM (sheet 'Samples'), CATDS: 0.19748549423912701; n = 1
# PRKAG2 = conditions: read-out: apparent Kd; compound concentrations: 100 nM and 1000 nM (sheet 'Samples'), CATDS: 0.19909509316552701; n = 1
# ACVR1 = conditions: read-out: apparent Kd; compound concentrations: 100 nM and 1000 nM (sheet 'Samples'), CATDS: 2.5761015840506201E-2; n = 1
# CIT = conditions: read-out: apparent Kd; compound concentrations: 100 nM and 1000 nM (sheet 'Samples'), CATDS: 4.5392232292010899E-2; n = 1
# CSNK1E = conditions: read-out: apparent Kd; compound concentrations: 100 nM and 1000 nM (sheet 'Samples'), CATDS: 0.26273499221924201; n = 1
# DDR2 = conditions: read-out: apparent Kd; compound concentrations: 100 nM and 1000 nM (sheet 'Samples'), CATDS: 4.5410766330070199E-2; n = 1
# GAK = conditions: read-out: apparent Kd; compound concentrations: 100 nM and 1000 nM (sheet 'Samples'), CATDS: 2.6841490369303E-2; n = 1
# JAK1 = conditions: read-out: apparent Kd; compound concentrations: 100 nM and 1000 nM (sheet 'Samples'), CATDS: 2.6628241709745499E-2; n = 1
# MAPK10 = conditions: read-out: apparent Kd; compound concentrations: 100 nM and 1000 nM (sheet 'Samples'), CATDS: 4.9321772364443003E-2; n = 1
# MAPK11 = conditions: read-out: apparent Kd; compound concentrations: 100 nM and 1000 nM (sheet 'Samples'), CATDS: 2.6556217045786298E-2; n = 1
# MAPK14 = conditions: read-out: apparent Kd; compound concentrations: 100 nM and 1000 nM (sheet 'Samples'), CATDS: 9.6245202156368906E-2; n = 1
# MAPK8 = conditions: read-out: apparent Kd; compound concentrations: 100 nM and 1000 nM (sheet 'Samples'), CATDS: 2.73704072863558E-2; n = 1
# MAPK9 = conditions: read-out: apparent Kd; compound concentrations: 100 nM and 1000 nM (sheet 'Samples'), CATDS: 5.3906209351099597E-2; n = 1
# MYLK3 = conditions: read-out: apparent Kd; compound concentrations: 100 nM and 1000 nM (sheet 'Samples'), CATDS: 2.9739343508474202E-2; n = 1
# NLK = conditions: read-out: apparent Kd; compound concentrations: 100 nM and 1000 nM (sheet 'Samples'), CATDS: 4.6610928560784803E-2; n = 1
# RIPK3 = conditions: read-out: apparent Kd; compound concentrations: 100 nM and 1000 nM (sheet 'Samples'), CATDS: 2.3985776131164802E-2; n = 1
# TNIK = conditions: read-out: apparent Kd; compound concentrations: 100 nM and 1000 nM (sheet 'Samples'), CATDS: 2.6108076869188701E-2; n = 1
# [1] = compound concentrations:100 nM and 1000 nM (sheet 'Samples')
smiles,measurement,setting,value
Cl.Cl.Oc1cc(-c2nc(-c3ccccc3)[nH]c2-c2ccncc2)ccc1Cl.Oc1cc(-c2nc(-c3ccccc3)[nH]c2-c2ccncc2)ccc1Cl [SB-386023-B],potency estimated from few doses,ACVR1B; [1],968 nM
same,potency estimated from few doses,ADCK3,373 nM
same,potency estimated from few doses,DDR1; [1],1840 nM
same,potency estimated from few doses,MAPKAPK2; [1],1700 nM
same,potency estimated from few doses,PKN3; [1],1020 nM
same,potency estimated from few doses,RIPK2; [1],192 nM
same,potency estimated from few doses,SPR,422 nM
same,potency estimated from few doses,TESK2,1470 nM
same,potency estimated from few doses,TGFBR2; [1],2050 nM
same,potency estimated from few doses,TTK,1600 nM
CN(C(=O)c1ccc(-c2cc(-c3c[nH]nc3-c3ccccn3)ccn2)cc1)C1CCOCC1 [GW810083X],potency estimated from few doses,ACVR1B; [1],788 nM
same,potency estimated from few doses,CDC42,1840 nM
same,potency estimated from few doses,CSNK1A1; [1],2390 nM
same,potency estimated from few doses,CSNK1D; [1],1940 nM
same,potency estimated from few doses,NQO2,1200 nM
same,potency estimated from few doses,TGFBR1; [1],198 nM
Cc1ccnc2ccc(-c3sc(N)nc3-c3ccccn3)nc12 [GW777257X],potency estimated from few doses,"ACVR1B; compound concentrations: 100 nM and 1000 nM (sheet 'Samples'), CATDS: 0.44095653710551203",5.66 nM
same,potency estimated from few doses,ACVR2B,854 nM
same,potency estimated from few doses,"CSNK1A1; compound concentrations: 100 nM and 1000 nM (sheet 'Samples'), CATDS: 7.5324168753573395E-2",1730 nM
same,potency estimated from few doses,OPA1,1570 nM
same,potency estimated from few doses,PRKD2; CATDS: 0.11729729568005599,384 nM
same,potency estimated from few doses,PRKD3; CATDS: 0.118060499220425,377 nM
same,potency estimated from few doses,"RIPK2; compound concentrations: 100 nM and 1000 nM (sheet 'Samples'), CATDS: 9.3212886773084105E-2",776 nM
same,potency estimated from few doses,"TGFBR1; compound concentrations: 100 nM and 1000 nM (sheet 'Samples'), CATDS: 0.51991943788690098",4.12 nM
same,potency estimated from few doses,"TGFBR2; compound concentrations: 100 nM and 1000 nM (sheet 'Samples'), CATDS: 8.4852154522950404E-2",1070 nM
NC(=O)c1cc(-c2ccncc2)cc(-c2ccccc2)c1N [GSK625137A],potency estimated from few doses,"ACVR1B; compound concentrations: 100 nM and 1000 nM (sheet 'Samples'), CATDS: 0.24390652724185299",1010 nM
same,potency estimated from few doses,ATM,223 nM
same,potency estimated from few doses,PIP4K2C,1780 nM
same,potency estimated from few doses,PRKAG2,1730 nM
Nc1nccc(-c2c(-c3ccc(F)cc3)ncn2C2CCC(O)CC2)n1 (stereo not drawn) [SB-223133],potency estimated from few doses,"ACVR1B; compound concentrations: 100 nM and 1000 nM (sheet 'Samples'), CATDS: 5.67589208103269E-2",74.5 nM
same,potency estimated from few doses,ACVR1,1350 nM
same,potency estimated from few doses,CIT,140 nM
same,potency estimated from few doses,"CSNK1A1; compound concentrations: 100 nM and 1000 nM (sheet 'Samples'), CATDS: 0.114009601510889",15 nM
same,potency estimated from few doses,"CSNK1D; compound concentrations: 100 nM and 1000 nM (sheet 'Samples'), CATDS: 0.391959397884028",1.72 nM
same,potency estimated from few doses,CSNK1E,3.2 nM
same,potency estimated from few doses,"DDR1; compound concentrations: 100 nM and 1000 nM (sheet 'Samples'), CATDS: 4.8095496683990102E-2",118 nM
same,potency estimated from few doses,DDR2,140 nM
same,potency estimated from few doses,GAK,1070 nM
same,potency estimated from few doses,JAK1,1120 nM
same,potency estimated from few doses,MAPK10,110 nM
same,potency estimated from few doses,MAPK11,1140 nM
same,potency estimated from few doses,MAPK14,21.4 nM
same,potency estimated from few doses,MAPK8,969 nM
same,potency estimated from few doses,MAPK9,85.6 nM
same,potency estimated from few doses,"MAPKAPK2; compound concentrations: 100 nM and 1000 nM (sheet 'Samples'), CATDS: 8.8407398731798204E-2",25.8 nM
same,potency estimated from few doses,MYLK3,653 nM
same,potency estimated from few doses,NLK,129 nM
same,potency estimated from few doses,"PKN3; compound concentrations: 100 nM and 1000 nM (sheet 'Samples'), CATDS: 2.84976438170014E-2",794 nM
same,potency estimated from few doses,PRKD2; CATDS: 2.85113335407263E-2,793 nM
same,potency estimated from few doses,PRKD3; CATDS: 2.77377290368628E-2,906 nM
same,potency estimated from few doses,"RIPK2; compound concentrations: 100 nM and 1000 nM (sheet 'Samples'), CATDS: 7.8449677339207394E-2",33.7 nM
same,potency estimated from few doses,RIPK3,2140 nM
same,potency estimated from few doses,"TGFBR1; compound concentrations: 100 nM and 1000 nM (sheet 'Samples'), CATDS: 3.9958881168014597E-2",210 nM
same,potency estimated from few doses,TNIK,1250 nM
